Measured values reported in PubChem BioAssay.
Results with a measured potency or affinity are listed apart. Results filed as inconclusive are left out. Active and inactive are the calls of the source. Unless noted, the rule behind the calls is not given here.

Columns and labels:
[1] = cytotoxicity in PAX8-dependent RMG-1 cells, dose response, cell-based, cherry-pick (AID 687029;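 active = signal drop whose fitted half-maximal concentration is at most twice the top valid dose, in every test run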;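 note: cells exposed to compound for 96 hours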)
[2] = cytotoxicity in IOSE-T80 ovarian epithelial cells, dose response, selectivity assay for PAX8 inhibitor project, cell-based, cherry-pick (AID 687032;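 active = fitted half-maximal concentration for viability loss no higher than twice the top valid dose, in every repeat run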;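 note: cells exposed to compound for 96 h before reading; 0% = neutral control wells and -100% = 2 µM mitoxantrone kill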)
[3] = inhibitors of CMV-promoter luciferase reporter, dose response, counter-screen for Pax8 inhibitor project, cell-based, HEK293, luminescence, dry powder (AID 743020;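 active = signal-lowering compounds whose fitted half-maximal concentration is at or below twice the top tested dose in every run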;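 note: HEK293 cells stably expressing the CMV luciferase reporter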)
[4] = non-specific cell cytotoxicity, dose response, cytotoxicity control for PAX8 inhibitor project, plate reader, dry powder samples (AID 743021)
[5] = IGROV1 ovarian cancer cell cytotoxicity, dose response, PAX8 inhibitor project, plate reader, dry powder samples (AID 743043);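 note: more negative means fewer viable cells or more cytotoxicity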
[6] = NIH:OVCAR-3 ovarian cancer cell cytotoxicity, dose response, PAX8 inhibitor project, plate reader, dry powder samples (AID 743044)
[7] = IOSE-T80 ovarian epithelial cell cytotoxicity, dose response, cytotoxicity control for PAX8 inhibitor project, plate reader, dry powder samples (AID 743045);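 note: 0% = neutral control median and -100% = positive control median; more negative values mean more cell killing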
[8] = A2780 ovarian cancer cell cytotoxicity, dose response, cytotoxicity control, plate reader, dry powder samples (AID 743046);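 note: 0% = neutral control wells and -100% = cytotoxic reference compound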
[9] = cytotoxicity in OVCAR8 ovarian cancer cells, dose response, PAX8 project, cell-based, plate reader, dry powder samples (AID 743197)
[10] = max activity: at 35 µM, stronger effect = lower value unless noted

Measured: max activity

C[C@@H]1CN([C@H](C)CO)C(=O)c2cc(NC(=O)Nc3ccc(F)cc3)ccc2O[C@@H](C)CCCCO[C@H]1CN(C)S(=O)(=O)c1ccc(Cl)cc1
inactive: [1] | [2] | [3] | [4] | [5] | [6]; [10] -22.1% [at 16 µM, stronger effect = lower value] | [7]

C[C@H]1CN([C@@H](C)CO)C(=O)Cc2cc(NC(=O)Nc3ccc4c(c3)OCO4)ccc2O[C@@H]1CN(C)CC1CCCCC1
inactive: [1] | [2] | [3] | [4] | [5] | [6]; [10] -10.1% | [7]

C[C@H](O)C#Cc1ccc2c(c1)O[C@H](CN(C)Cc1ccc(-c3ccccc3)cc1)[C@H](C)CN([C@@H](C)CO)S2(=O)=O
inactive: [1] | [2] | [3] | [4] | [5] | [6]; [10] 54.2% [at 0.5 µM, stronger effect = lower value] | [7] | [8]

COc1ccc(-c2ccc3c(c2)[C@@H]2[C@@H](CCN2C(=O)NC2CCCCC2)[C@@H](CO)N3C)cc1
inactive: [1] | [2] | [3] | [4] | [5] | [6]; [10] -44.1% [at 9 µM, stronger effect = lower value] | [7]

Cc1ccccc1-c1ccc2c(c1)O[C@H](CN(C)C(=O)Nc1ccc(C(F)(F)F)cc1)[C@H](C)CN([C@H](C)CO)S2(=O)=O
inactive: [1] | [2] | [3] | [4] | [5] | [6]; [10] -27.3% | [7]

COc1ccc(CN(C)C[C@@H]2OCCCC[C@H](C)Oc3ccc(NC(=O)Nc4cccc5ccccc45)cc3C(=O)N([C@H](C)CO)C[C@H]2C)cc1
inactive: [1] | [2] | [3] | [4] | [5] | [6]; [10] -16.9% | [7] | [8]

O=C(C[C@@H]1C[C@@H]2c3cc(NS(=O)(=O)c4ccc(F)cc4)ccc3O[C@@H]2[C@@H](CO)O1)NCc1ccc(-c2ccccc2)cc1
inactive: [1] | [2] | [3] | [4] | [5] | [6]; [10] -23.3% [at 16 µM, stronger effect = lower value] | [7]

CCc1ccc2[nH]c3nc(N/N=C/c4ccc(O)cc4O)nnc3c2c1
inactive: [1] | [2] | [3] | [4]

O=C(C[C@@H]1CC[C@H]2[C@@H](COC[C@H](O)CN2C(=O)Nc2ccc(Cl)c(Cl)c2)O1)NCc1ccc(Cl)cc1
inactive: [1] | [2] | [3] | [4] | [5] | [6]; [10] -36.1% | [7]

C[C@@H]1CN([C@@H](C)CO)C(=O)c2cc(NC(=O)Nc3ccc(C(F)(F)F)cc3)ccc2O[C@@H](C)CCCCO[C@@H]1CN(C)Cc1ccccc1
inactive: [1] | [2] | [3] | [4] | [5] | [6]; [10] -20.5% [at 16 µM, stronger effect = lower value] | [7] | [8]

O=C(Nc1ccc(C(F)(F)F)cc1)N1C[C@@H]2N[C@H](C1)C2c1ccc(-c2cccc(F)c2)cc1 (some centres undefined)
inactive: [1] | [2] | [3] | [4] | [5] | [6]; NIH:OVCAR-3 ovarian cancer cell viability, at 8 µM, stronger effect = lower value -9.78% | [6]; NIH:OVCAR-3 ovarian cancer cell viability, at 35 µM, stronger effect = lower value -0.968% | [7] | [8] | [9]

C[C@H](CO)N1C[C@H](C)[C@@H](CN(C)Cc2ccc(Cl)c(Cl)c2)OCCCC[C@H](C)Oc2ccc(NS(=O)(=O)c3ccc(F)cc3)cc2C1=O
inactive: [1] | [2] | [3] | [4] | [5] | [6]; [10] -28.3% | [7]

C[C@@H]1CN([C@H](C)CO)C(=O)c2cc(NC(=O)CCCCCC(=O)Nc3ccccc3N)ccc2O[C@@H](C)CCCCO[C@H]1CN(C)Cc1ccc(Cl)c(Cl)c1
inactive: [1] | [2] | [3] | [4] | [5] | [6]; [10] -28.2% | [7] | [8]

COc1ccccc1C#Cc1ccc2c(c1)O[C@H](CN(C)Cc1cccnc1)[C@H](C)CN([C@H](C)CO)S2(=O)=O
inactive: [1] | [2] | [3] | [4] | [5] | [6]; [10] -36.9% | [7] | [8]

CN1C(=O)c2cc(NC(=O)c3cccc(Cl)c3)ccc2OC[C@@H]2O[C@H](CC(=O)NC3CCCCC3)CC[C@@H]21
inactive: [1] | [2] | [3] | [4] | [5] | [6]; [10] -25.7% | [7]

COc1ccc(COC(=O)c2cc([N+](=O)[O-])ccc2N2CCOCC2)cc1F
inactive: [1] | [2] | [3] | [4]

C[C@H](CO)N1C[C@H](C)[C@H](CN(C)S(=O)(=O)c2ccccc2)OCCCC[C@H](C)Oc2ccc(NS(=O)(=O)c3ccc(Cl)cc3)cc2C1=O
inactive: [1] | [2] | [3] | [4] | [5] | [6]; [10] -18.9% | [7]

O=C(CCCN1C(=O)/C(=C/c2ccccc2OC(F)F)SC1=S)Nc1cccnc1
inactive: [1] | [2] | [3] | [4]

C[C@@H]1CCCCO[C@@H](CN(C)Cc2ccccc2)[C@@H](C)CN([C@@H](C)CO)C(=O)c2cc(NS(=O)(=O)c3ccc(Cl)cc3)ccc2O1
inactive: [1] | [2] | [3] | [4] | [5] | [6]; [10] 29.1% [at 0.26 µM, stronger effect = lower value] | [7]

COc1ccc2c3c(n(C)c2c1)[C@H](CO)N(C(=O)Nc1ccc(F)cc1)CC31CCN(S(=O)(=O)c2cccc(C)c2)CC1
inactive: [1] | [2] | [3] | [4] | [5] | [6]; [10] -14.5% | [7]

Cc1ccc(S(=O)(=O)N2CCCCC2)cc1NC(=O)Cc1c[nH]c2ccccc12
inactive: [1] | [2] | [3] | [4]

CN1c2ccc(-c3ccccc3)cc2[C@@H]2[C@@H](CCN2C(=O)NC2CCCCC2)[C@@H]1CO
inactive: [1] | [2] | [3] | [4] | [5] | [6]; [10] 7.48% [at 0.26 µM, stronger effect = lower value] | [7] | [8]

COc1cccc(S(=O)(=O)Nc2ccc3c(c2)[C@H]2C[C@H](CC(=O)NCc4ccccc4F)O[C@H](CO)[C@H]2O3)c1
inactive: [1] | [2] | [3] | [4] | [5] | [6]; [10] 44.6% [at 0.5 µM, stronger effect = lower value] | [7] | [8]

O=C(C[C@H]1C[C@@H]2c3cc(NS(=O)(=O)c4ccc(F)cc4)ccc3O[C@@H]2[C@@H](CO)O1)NCc1ccc(-c2ccccc2)cc1
inactive: [1] | [2] | [3] | [4] | [5] | [6]; [10] -28.3% | [7] | [8]

Cc1ccc(S(=O)(=O)N(C)C[C@@H]2OCCCC[C@@H](C)Oc3ccc(NS(=O)(=O)c4ccc(Cl)cc4)cc3C(=O)N([C@H](C)CO)C[C@H]2C)cc1
inactive: [1] | [2] | [3] | [4] | [5] | [6]; [10] -13.3% [at 4.2 µM, stronger effect = lower value] | [7] | [8]

C[C@@H]1CN([C@@H](C)CO)C(=O)Cc2cc(NC(=O)Nc3ccc(C(F)(F)F)cc3)ccc2O[C@H]1CN(C)Cc1ccc(Oc2ccccc2)cc1
inactive: [1] | [2] | [3] | [4] | [5] | [6]; [10] -19.5% | [7] | [8]

C[C@@H]1CN([C@H](C)CO)C(=O)c2c(c3ccccc3n2C)-c2ccccc2CO[C@@H]1CN(C)S(=O)(=O)c1ccc(C(F)(F)F)cc1
inactive: [1] | [2] | [3] | [4] | [5] | [6]; [10] -18.1% [at 16 µM, stronger effect = lower value] | [7] | [8]

COc1cccc(S(=O)(=O)N(C)C[C@@H]2OCc3ccccc3-c3c(n(C)c4ccccc34)C(=O)N([C@@H](C)CO)C[C@@H]2C)c1
inactive: [1] | [2] | [3] | [4] | [5] | [6]; [10] 23.2% [at 2.1 µM, stronger effect = lower value] | [7] | [8]

Cc1ccc(S(=O)(=O)N(C)C[C@H]2OCCCC[C@H](C)Oc3ccc(NS(=O)(=O)c4ccc(Cl)cc4)cc3C(=O)N([C@@H](C)CO)C[C@@H]2C)cc1
inactive: [1] | [2] | [3] | [4] | [5] | [6]; [10] 10.8% [at 2.1 µM, stronger effect = lower value] | [7] | [8]

C[C@H]1CN([C@@H](C)CO)S(=O)(=O)c2ccc(-c3ccc(C#N)cc3)cc2O[C@@H]1CN(C)Cc1cccc(F)c1
inactive: [1] | [2] | [3] | [4] | [5] | [6]; [10] -11.6% [at 16 µM, stronger effect = lower value] | [7] | [8]

Cc1cccc(-c2ccc([C@H]3[C@@H](CO)N4CCCCN(S(=O)(=O)c5cccc(C)c5)C[C@@H]34)cc2)c1
inactive: [1] | [2] | [3] | [4] | [5] | [6]; [10] -13.6% | [7] | [8]

C[C@H](CO)N1C[C@H](C)[C@H](CN(C)C(=O)c2ccccc2)OCCCC[C@H](C)Oc2ccc(NC(=O)Nc3ccc(C(F)(F)F)cc3)cc2C1=O
inactive: [1] | [2] | [3] | [4] | [5] | [6]; [10] 16.6% [at 0.5 µM, stronger effect = lower value] | [7] | [8]

Cc1ccc(S(=O)(=O)N(C)C[C@@H]2OCCCC[C@H](C)Oc3ccc(NS(=O)(=O)c4cccs4)cc3C(=O)N([C@H](C)CO)C[C@H]2C)cc1
inactive: [1] | [2] | [3] | [4] | [5] | [6]; [10] 5.96% | [7] | [8]
